# Source: PMC7826789 (International Journal of Molecular Sciences, 2021)
# What was measured:
# [1] = tested on: PIM1
# [2] = tested on: PIM2
# [3] = tested on: PIM3
# [4] = tested on: PIP4K2C
# [5] = tested on: PIP5K1C
# [6] = tested on: PIP5K2C
# [7] = tested on: PLK1
# [8] = tested on: PLK2
# [9] = tested on: PLK3
# [10] = tested on: PRK2
# [11] = tested on: PRKAA1
# [12] = tested on: PRKCD
# [13] = tested on: PRKCE
# [14] = tested on: PRKCQ
# [15] = tested on: PRKCH
# [16] = tested on: PRKD2
# [17] = tested on: PRKD3
# [18] = tested on: PRKX
# [19] = tested on: PTK2B
structure (smiles),measurement,setting,value
CCn1c(-c2nonc2N)nc2cncc(C(=O)N3CC[C@H](N)C3)c21.Cl [SB-772077-B],Kinases covered,[1],PIM1
O=C1Nc2ccc(I)cc2C1=Cc1cc(Br)c(O)c(Br)c1 [GW305074X],Kinases covered,[2],PIM2
NCC1CNC(=O)c2cc3ccc(C(=O)Nc4cccnc4)cc3n2C1 (stereo not shown) [BI00614644],Kinases covered,[3],PIM3
Nc1nccc(-c2c(-c3ccc(F)cc3)ncn2C2CCN(Cc3ccccc3)CC2)n1 [SB-219980],Kinases covered,[4],PIP4K2C
O=C(c1ccc(-c2cc(-c3c[nH]nc3-c3ccccn3)ccn2)cc1)N1CCCC1 [GW792479],Kinases covered,[4],PIP4K2C
CCCc1cc(N2CCCN(C)CC2)nc2sc3c(N)ncnc3c12 [BI00604564],Kinases covered,[5],PIP5K1C
CC(C)N1CC(=O)N(C)c2cnc(Nc3cccc(S(=O)(=O)CCN4CCOCC4)c3)nc21 [BI00009348],Kinases covered,[5],PIP5K1C
same,Kinases covered,[6],PIP5K2C
Cc1cc(NC(=O)c2cccc(NC(=O)/C=C/CN(C)C)c2)ccc1Nc1nccc(-c2cccnc2)n1 [JNK-IN-7],Kinases covered,[6],PIP5K2C
COc1cc2ncn(-c3cc(OCC4CCCO4)c(C(N)=O)s3)c2cc1OC (stereo not shown) [GSK204607],Kinases covered,[7],PLK1
same,Kinases covered,[8],PLK2
same,Kinases covered,[9],PLK3
C[C@@H](Oc1cc(-n2cnc3ccc(CN4CCN(C)CC4)cc32)sc1C(N)=O)c1ccccc1C(F)(F)F [GSK461364],Kinases covered,[7],PLK1
COc1cc2ncn(-c3cc(OCc4ccncc4)c(C(N)=O)s3)c2cc1OC [GSK336313],Kinases covered,[8],PLK2
CCn1c(-c2nonc2N)nc2cncc(CNC3CCNCC3)c21 [SB-747651A],Kinases covered,[10],PRK2
COc1cc(Nc2cnc(C#N)c(O[C@H](C)CN(C)C)n2)ncc1-c1cnn(C)c1 [CCT244747],Kinases covered,[11],PRKAA1
NCC1CCC(CNc2nc(NCc3ccccc3OC(F)(F)F)ncc2[N+](=O)[O-])CC1 (stereo not shown) [BIRZ0518XX],Kinases covered,[12],PRKCD
same,Kinases covered,[13],PRKCE
same,Kinases covered,[14],PRKCQ
CCn1c(-c2nonc2N)nc2c(C#CC(C)(C)O)nc(OCCNC)cc21.Cl [GSK949675],Kinases covered,[15],PRKCH
COc1ccc2nc(-c3cccc(C)n3)nc(Nc3ccncc3)c2c1 [GSK204919],Kinases covered,[16],PRKD2
Cc1cccc(-c2nc(Nc3ccncc3)c3ccccc3n2)n1 [GW855857],Kinases covered,[16],PRKD2
same,Kinases covered,[17],PRKD3
CNc1nc(-c2ccc3c(N)n[nH]c3c2)cc(N2C[C@@H](C(=O)Nc3ccccc3)CC[C@H]2C)n1 [GSK2298859],Kinases covered,[18],PRKX
COc1cc(N2CCN(C(C)C)CC2)ccc1Nc1nc(Nc2ccc(F)cc2C(=O)NC[C@@H](O)CO)c2cc[nH]c2n1 [GSK1392956A],Kinases covered,[19],PTK2B
